PubChem BioAssay
Active and inactive are the calls of the source.

What was measured:
[1] = tested on: Plasmodium falciparum Sir2 (PF13_0152, Sir2A); assay: Plasmodium falciparum Sir2A binding compounds – biochemical, small-molecule microarray, 635 nm fluorescence, primary screen (AID 1098); details: fluorescence 635 nm, higher = more signal;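 note: score merges spot fluorescence intensity with its signal-to-noise ratio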
[2] = probe aDKK1 binding to arrayed compounds – biochemical, biotinylated probe, 635/667 nm fluorescence, primary screen (AID 1099); details: small-molecule microarray, higher = more signal;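 note: score merges 667nm spot fluorescence with signal to noise across triplicate slides; reference of the scale not given here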
[3] = probe aCHRDL2 binding to arrayed compounds – biochemical, biotinylated probe, 635/667 nm fluorescence, primary screen (AID 1100); details: small-molecule microarray, higher = more signal
[4] = change in splice reporter luminescence, either direction, cell-based, HEK293, spliceosome inhibition project, primary screen (AID 1101); details: HEK293 splicing luciferase reporter, 24 h, higher = more signal, called active from +8 up or from −8 down;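 note: HEK293 cells carrying a splicing-competent luciferase reporter gene; test concentration not given here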
[5] = molecular target: Fibroblast growth factor 10 (Homo sapiens) (UniProt O15520); assay: compounds binding fibroblast growth factor 10 – biochemical, small-molecule microarray, 635 nm fluorescence, primary screen (AID 1102); details: FGF10 binding, fluorescence 635 nm, higher = more signal
[6] = tested on: glycogen synthase kinase-3 (GSK3A per assay name; protocol says GSK3B); assay: compounds binding glycogen synthase kinase-3 – biochemical, small-molecule microarray, 635 nm fluorescence, GSK3A, primary screen (AID 1103); details: fluorescence 635 nm, higher = more signal; note: the record names both GSK3A and GSK3B
[7] = molecular target: Epidermal growth factor receptor (Homo sapiens) (UniProt P00533); assay: compounds binding epidermal growth factor receptor – biochemical, small-molecule microarray, 635 nm fluorescence, primary screen (AID 1104); details: EGFR binding, higher = more signal;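 note: score merges 667 nm emission intensity with spot signal to noise over triplicate slides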
[8] = molecular target: Follistatin-related protein 3 (Homo sapiens) (UniProt O95633); assay: compounds binding follistatin-related protein 3 – biochemical, small-molecule microarray, 635 nm fluorescence, primary screen (AID 1105); details: FSTL3 binding, higher = more signal;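 note: score merges emission near 667 nm and signal to noise per printed spot across three slides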
[9] = molecular target: Dickkopf-related protein 1 (Homo sapiens) (UniProt O94907); assay: small molecules binding DKK1 protein – biochemical, small-molecule microarray, 635 nm fluorescence scan, primary screen (AID 1106); details: higher = more signal;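 note: score merges emission near 667 nm with signal to noise over three replicate slides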
[10] = tested on: Inhibin beta A chain (activin A); assay: small molecules binding activin A – biochemical, small-molecule microarray, 635 nm fluorescence scan, primary screen (AID 1107); details: INHBA, higher = more signal;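 note: mouse activin A protein probed at 4.33 µg/mL on printed slides; score merges bound-protein fluorescence near 667 nm with spot signal-to-noise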

Sequence of Dickkopf-related protein 1 (Homo sapiens) (O94907 whole entry, looked up): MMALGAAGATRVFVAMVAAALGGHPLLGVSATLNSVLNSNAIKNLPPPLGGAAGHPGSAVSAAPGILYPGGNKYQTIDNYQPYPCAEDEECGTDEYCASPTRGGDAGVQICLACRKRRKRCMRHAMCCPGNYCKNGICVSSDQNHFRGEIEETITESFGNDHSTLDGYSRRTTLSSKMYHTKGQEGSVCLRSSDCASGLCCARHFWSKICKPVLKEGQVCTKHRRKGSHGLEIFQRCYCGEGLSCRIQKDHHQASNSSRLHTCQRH
Sequence of Fibroblast growth factor 10 (Homo sapiens) (O15520 whole entry, looked up): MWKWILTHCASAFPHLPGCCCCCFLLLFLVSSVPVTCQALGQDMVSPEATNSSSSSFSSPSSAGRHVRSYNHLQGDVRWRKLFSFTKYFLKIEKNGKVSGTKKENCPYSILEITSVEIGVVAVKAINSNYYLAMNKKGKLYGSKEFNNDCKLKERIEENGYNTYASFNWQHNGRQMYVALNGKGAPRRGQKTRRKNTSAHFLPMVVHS
Sequence of Epidermal growth factor receptor (Homo sapiens) (P00533 whole entry, looked up): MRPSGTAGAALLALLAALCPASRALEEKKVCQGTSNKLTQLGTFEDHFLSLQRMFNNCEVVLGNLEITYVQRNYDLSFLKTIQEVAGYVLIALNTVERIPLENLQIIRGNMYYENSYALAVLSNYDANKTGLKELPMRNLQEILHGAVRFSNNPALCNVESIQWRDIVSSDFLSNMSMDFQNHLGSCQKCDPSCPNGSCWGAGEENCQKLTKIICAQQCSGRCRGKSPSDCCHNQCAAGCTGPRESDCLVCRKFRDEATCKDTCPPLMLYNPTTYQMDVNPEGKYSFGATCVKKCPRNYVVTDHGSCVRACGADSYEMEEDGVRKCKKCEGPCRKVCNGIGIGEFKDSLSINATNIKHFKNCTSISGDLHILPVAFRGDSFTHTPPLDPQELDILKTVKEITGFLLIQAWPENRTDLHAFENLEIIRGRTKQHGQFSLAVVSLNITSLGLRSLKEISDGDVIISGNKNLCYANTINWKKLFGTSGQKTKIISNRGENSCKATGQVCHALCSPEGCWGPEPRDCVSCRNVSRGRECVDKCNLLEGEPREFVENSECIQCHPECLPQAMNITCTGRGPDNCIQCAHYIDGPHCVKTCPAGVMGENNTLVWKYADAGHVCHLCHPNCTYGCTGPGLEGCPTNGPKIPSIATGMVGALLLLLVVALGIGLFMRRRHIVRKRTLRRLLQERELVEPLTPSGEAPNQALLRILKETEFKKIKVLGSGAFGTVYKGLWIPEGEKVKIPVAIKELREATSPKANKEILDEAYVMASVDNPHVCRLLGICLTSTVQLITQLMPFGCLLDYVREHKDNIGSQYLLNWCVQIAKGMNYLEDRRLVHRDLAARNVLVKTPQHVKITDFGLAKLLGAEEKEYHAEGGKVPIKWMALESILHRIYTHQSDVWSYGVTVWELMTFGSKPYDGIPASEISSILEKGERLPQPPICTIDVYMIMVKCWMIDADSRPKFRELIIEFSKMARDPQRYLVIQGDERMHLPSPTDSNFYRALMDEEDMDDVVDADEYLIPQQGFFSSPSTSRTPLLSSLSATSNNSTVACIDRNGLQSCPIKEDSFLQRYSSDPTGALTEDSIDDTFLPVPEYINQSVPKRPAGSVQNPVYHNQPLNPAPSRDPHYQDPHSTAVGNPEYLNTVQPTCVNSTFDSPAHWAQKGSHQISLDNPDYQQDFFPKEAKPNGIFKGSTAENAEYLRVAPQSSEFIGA
Sequence of Follistatin-related protein 3 (Homo sapiens) (O95633 whole entry, looked up): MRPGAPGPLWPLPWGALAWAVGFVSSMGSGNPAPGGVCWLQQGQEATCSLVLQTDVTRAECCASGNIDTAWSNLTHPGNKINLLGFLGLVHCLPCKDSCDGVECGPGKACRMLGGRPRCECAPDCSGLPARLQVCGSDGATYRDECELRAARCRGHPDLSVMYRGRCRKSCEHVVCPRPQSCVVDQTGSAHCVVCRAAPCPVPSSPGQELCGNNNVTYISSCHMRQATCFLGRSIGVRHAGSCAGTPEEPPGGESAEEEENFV

SMILES	composite z-score [1]	composite z-score [2]	composite z-score [3]	z-score [4]	composite z-score [5]	composite z-score [6]	composite z-score [7]	composite z-score [8]	composite z-score [9]	composite z-score [10]
COc1ccc([Si](C)(C)[C@H]2[C@H](CC(=O)N(CCO)Cc3ccccc3)O[C@@]3(C(=O)N(c4ccccc4)c4ccccc43)[C@@H]2C)cc1	0.717	-0.202	-0.0698	-1.5 (inactive)	0.889	0.289	0.686	1.09	0.415	0.841
C=CCC(OC(C)=O)[C@@H]1[C@@H](N(Cc2cccc3ccccc23)C(=O)c2ccc(C)cc2)c2cc(OCCCO)ccc2N1C(=O)Cc1ccc2ccccc2c1 (stereo not given in full)	-0.542	0.0891	0.135	-1.86 (inactive)	-0.123	-0.0662	0.13	-0.345	0.248	1.34
COCCOC(=O)N1C(=O)[C@@]2(c3cc(C#CC4(O)CCCCCC4)ccc31)[C@H](C(N)=O)[C@H]1C(=O)O[C@H](c3ccccc3)[C@H](c3ccccc3)N1[C@@H]2c1ccc(OCCO)cc1	0.804	0.527	0.668	-0.0691 (inactive)	0.99	1.28	0.484	0.974	0.338	0.725
COC(=O)[C@@]1(Cc2ccc(F)cc2)[C@H]2c3cc(C(=O)N4CCCC4)n(C[C@H](O)CO)c3C[C@H]2CN1C(=O)c1ccccc1	0.543	1.48	0.609	0.749 (inactive)	0.0396	0.094	-0.0057	0.111	0.145	0.549
CCCCCCc1nc(Cc2cc(OC)c(OC)c(OC)c2)c(C)c2c1[Si](C(C)C)(C(C)C)OC2	0.197	-0.1	-0.35	-2.3 (inactive)	0.261	0.104	-0.0718	0.237	0.163	0.987
[N-]=[N+]=Nc1ccccc1C[C@]1(C(N)=O)COC(c2ccc(OCCCO)cc2)=N1	0.219	1.07	1.04	-0.32 (inactive)	-0.128	-0.51	-0.969	-1.16	-1.18	1.13
C=CCNC(=O)[C@@H]1[C@H]2C(=O)O[C@H](c3ccccc3)[C@H](c3ccccc3)N2[C@H](c2ccc(O)cc2)[C@@]12C(=O)Nc1ccc(C#CC3=CCCCC3)cc12	1.6	0.582	-0.228	-0.258 (inactive)	1.24	0.887	0.494	0.79	0.626	0.406
CC(C)C[C@@H]1NC(=O)[C@H]2C[C@@H](C(=O)O)[C@@H](c3cccc(OCCO)c3)N2C1=O	0.524	0.0083	0.677	0.256 (inactive)	0.0039	0.969	0.193	1.2	1.11	1.19
CC(C)C[C@@H]1NC(=O)[C@@H]2C[C@H](C(=O)NCCCCCNC(=O)CS)[C@H](c3ccc(O)cc3)N2C1=O	1.67	-0.1	-0.03	-3.37 (inactive)	-0.113	-0.0192	0.135	0.286	0.353	-0.111
CN1C(=O)C2C=CC(C(O)c3ccc([N+](=O)[O-])cc3)N(Nc3ccccc3)C2C1=O (stereo not given)	1.25	0.279	0.998	0.293 (inactive)	0.898	0.895	0.0754	1.01	-0.157	0.905
COc1cc2c(cc1OC)CN(C(=O)[C@@H]1[C@H]3C(=O)O[C@H](c4ccccc4)[C@H](c4ccccc4)N3[C@H](c3ccc(O)cc3)[C@@]13C(=O)Nc1ccc(C#CC4=CCCCC4)cc13)CC2	1.39	0.716	0.586	-0.101 (inactive)	0.975	1.28	0.452	1.03	0.453	0.475
C=CCNC(=O)[C@H]1[C@@H]2C(=O)O[C@@H](c3ccccc3)[C@@H](c3ccccc3)N2[C@@H](c2ccc(OCCO)cc2)[C@]12C(=O)Nc1ccc(C#Cc3ccc(OC)cc3)cc12	1.34	0.626	0.632	-0.258 (inactive)	1.23	1.33	0.486	1.17	0.736	-0.274
CC(C)c1ccc(NN2C(C(O)C3=C[C@H]4C[C@@H](C3)C4(C)C)C=CC3C(=O)N(c4ccccc4)C(=O)C32)cc1 (stereo not given in full)	0.969	0.886	0.665	-0.0409 (inactive)	0.409	0.577	0.366	0.827	0.245	0.829
CCOC(=O)C1=C[C@@H](C(C)(C)C)N(S(=O)(=O)c2ccc(C)cc2)[C@H]1c1ccc(OC)cc1	0.463	0.305	-0.0462	-1.5 (inactive)	0.998	1.29	0.902	1.27	0.33	0.318
COc1ccc(CCNC(=O)[C@@]2(c3ccc([N+](=O)[O-])cc3)CC(=O)N(C3CCCCC3)[C@@H]2c2ccc(CO)cc2I)cc1	0.401	-0.0644	-0.0582	0.845 (inactive)	0.823	0.56	0.19	0.241	0.608	0.44
COc1ccc(C(O)C2C=CC3C(=O)N(C)C(=O)C3N2Nc2ccccc2)cc1 (stereo not given)	0.454	-0.0205	0.87	-0.52 (inactive)	0.663	0.925	0.468	0.441	0.312	0.979
CC1CC/C=C\[C@H]2OC34C=CCN(CCN5CCOCC5)C(=O)[C@H]3N(C(CO)C(C)C)C(=O)[C@@H]4C2C(=O)O1 (stereo not given in full)	1.5	-0.155	0.0473	-0.192 (inactive)	-0.268	0.169	-0.31	-0.239	-0.112	1.17
Cc1ccc(S(=O)(=O)N2[C@@H](c3ccccc3)C(C(=O)O)=C[C@H]2C(C)(C)C)cc1	1.19	1.08	1.01	0.233 (inactive)	0.644	1.35	0.374	0.819	0.0781	-0.124
CCOC(=O)C[C@H]1[C@H](OC(=O)c2ccccc2-c2ccccc2)[C@@H](NC(=O)CC(C)C)c2cc(OCCCO)ccc2N1C(=O)c1ccccc1	0.461	-0.28	-0.56	-0.739 (inactive)	0.625	0.211	0.405	1.26	0.523	-0.105
CC(C)C[C@H]1NC(=O)CNC(=O)[C@@]23C(=O)N[C@@H](Cc4ccccc4)C2[C@H](C)[C@@]2(C)O[C@H]2C3/C=C/C/C=C\CNC1=O (stereo not given in full)	0.288	-0.129	-0.671	0.187 (inactive)	0.749	0.407	0.181	0.811	0.267	1.48
Cc1ccc(S[C@]2(C(=O)NC(C)C)CC(=O)N(Cc3ccccc3)[C@@H]2c2ccc(CO)cc2I)cc1	0.984	0.498	1.27	-0.328 (inactive)	-0.284	-0.683	-1.27	-0.911	-2.57	1.01
COc1cc(Cc2cc3c(c(-c4ccccc4)n2)[Si](C(C)C)(C(C)C)OC3)cc(OC)c1OC	-0.201	-0.113	0.105	-0.877 (inactive)	0.607	-0.0611	0.1	0.0088	0.17	1.23
COC(=O)[C@@]1(Cc2ccc(F)cc2)[C@@H]2C(=CC(=O)[C@H]2CC(=O)C(=O)N2CCCC2)CN1C(=O)c1ccccc1	0.9	1.72	0.978	-4.12 (inactive)	1.48	0.573	1.36	1.39	0.467	1.19
COc1ccc(C#Cc2ccc3c(c2)[C@]2(C(=O)N3)[C@H](c3ccccc3OCCO)N3[C@H](c4ccccc4)[C@H](c4ccccc4)OC(=O)[C@H]3[C@@H]2C(=O)NC[C@H](O)c2ccccc2)cc1	1.3	0.183	-0.0392	-2.01 (inactive)	1.33	1.31	0.573	1.34	1.2	-0.0784
COC(=O)[C@]1(Cc2ccccc2CN=[N+]=[N-])N=C(c2ccc(OCCCO)cc2)O[C@@H]1c1ccccc1N=[N+]=[N-]	0.973	-0.507	0.172	-0.346 (inactive)	0.267	0.135	-0.296	-0.332	-0.268	1.08
CN1C(=O)C2CC=C(C3=CCO[C@@H]3[C@H]3CCCN3S(=O)(=O)c3ccccc3[N+](=O)[O-])CC2C1=O (stereo not given in full)	1.11	-0.22	-0.193	0.129 (inactive)	0.447	-0.12	-0.141	-0.59	-0.261	0.666
COc1cccc(C)c1NC(=O)O[C@H]1[C@H](OC(=O)Nc2ccc3c(c2)OCO3)[C@H](OC(=O)Nc2ccc3c(c2)OCO3)[C@@H](OC)O[C@@H]1CO	1.28	-0.0573	0.306	-0.316 (inactive)	1.39	1.34	0.169	1.01	0.487	0.69
CC(=O)NCCCC[C@@H]1NC(=O)[C@H]2C[C@@H](C(=O)O)[C@@H](c3cccc(OCCO)c3)N2C1=O	1.69	0.904	0.237	0.345 (inactive)	1.25	1.33	0.556	1.32	0.639	0.316
COc1ccc([Si](C)(C)[C@H]2[C@H](CC(=O)N3CCC[C@H]3CO)O[C@@]3(C(=O)N(C)c4ccccc43)[C@@H]2C)cc1	0.364	0.214	-0.159	0.361 (inactive)	0.105	-0.102	0.335	0.705	0.588	1.48
